Screens (PubChem)
This is a sample that favours compounds with a hit; in the whole collection about 10% have one here.
HP1b binding inh: inhibitors of HP1-beta chromodomain binding to methylated histone tails | P83916 | AlphaScreen HP1-beta / biotin-H3K9me3 peptide binding | Potency, µM (highest dose often 114 µM), hits mostly inhibitors | hit rate 0.56% among 390,000 | AID 540317; note: nearly all actives have a fitted effect of over 70% in size
Target sequence (P83916 whole entry, looked up): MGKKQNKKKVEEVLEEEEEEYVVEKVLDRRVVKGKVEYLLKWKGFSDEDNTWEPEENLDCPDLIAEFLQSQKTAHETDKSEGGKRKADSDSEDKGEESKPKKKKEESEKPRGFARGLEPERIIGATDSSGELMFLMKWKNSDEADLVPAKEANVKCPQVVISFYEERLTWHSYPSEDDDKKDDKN
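HP1-beta protein (50 nM final) preincubated 30 min at room temperature with biotinylated H3(1-18)K9me3 peptide (50 nM) in PBS pH 7.4, 0.01% Tween-20, then compound added for 30 min. AlphaScreen streptavidin donor/nickel chelate acceptor beads (10 ug/mL final), 30 min dark, luminescence read.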
GLS inh: blocks human kidney-isoform glutaminase activity; O94925; GLS enzymatic activity, qHTS titration; Potency, µM (top dose mostly 45.5 µM), usual class: inhibitors; hit rate 0.21% among 410,000
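Glutamate formation by hKGA was monitored fluorometrically using coupled glutamate oxidase, HRP and Amplex Red. Substrate was added as 1 mM L-glutamine solution; incubation was 30 min at RT after an initial read.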
L3MBTL1 block: inhibitors of human L3MBTL1 | Q9Y468 | AID 485360 | AlphaScreen L3MBTL1–H3K9me1 peptide binding | Potency, µM (highest dose often 57.1 µM), hits mostly inhibitors | hit rate 0.66% among 230,000; note: nearly all actives have a fitted effect of over 60% in size
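L3MBTL1 (50 nM) pre-complexed 30 min with biotinylated H3(1-15)K9me1 peptide (75 nM), then compounds added for 30 min at room temperature; AlphaScreen streptavidin donor/nickel chelate acceptor beads (10 ug/mL final) read after 30 min dark incubation.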
JMJD2A Tudor inh: blocks the human JMJD2A Tudor domain. O75164. AlphaScreen JMJD2A-Tudor / H3K4me3 peptide binding. Potency, µM (top dose mostly 114 µM), most hits filed as inhibitors. hit rate 4.4% among 390,000; note: nearly all actives have a fitted effect of over 50% in size
BAZ2B inh: blocks human BAZ2B; hit rate 4.4% among 360,000; AID 504333; Q9UIF8; AlphaScreen BAZ2B-H3K14Ac peptide displacement; Potency, µM (top dose mostly 114 µM), most hits filed as inhibitors; note: nearly all actives have a fitted effect of over 60% in size
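Inhibition is scored as reduced AlphaScreen emission. The BAZ2B/b-H3(5-23)K14Ac complex (50 nM each) in PBS pH 7.4, 0.01% Tween-20 meets compound (up to 110 uM) for 30 min at RT before bead addition.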
G9a block: inhibitors of human histone lysine methyltransferase G9a; AID 504332; Q96KQ7; Potency, µM (series often up to 102 µM), actives largely listed as inhibitors; hit rate 8.8% among 350,000; G9a H3K9 monomethylation, AlphaScreen, 2 h; note: nearly all actives have a fitted effect of over 75% in size
Target sequence (Q96KQ7 913-1193 limits assumed): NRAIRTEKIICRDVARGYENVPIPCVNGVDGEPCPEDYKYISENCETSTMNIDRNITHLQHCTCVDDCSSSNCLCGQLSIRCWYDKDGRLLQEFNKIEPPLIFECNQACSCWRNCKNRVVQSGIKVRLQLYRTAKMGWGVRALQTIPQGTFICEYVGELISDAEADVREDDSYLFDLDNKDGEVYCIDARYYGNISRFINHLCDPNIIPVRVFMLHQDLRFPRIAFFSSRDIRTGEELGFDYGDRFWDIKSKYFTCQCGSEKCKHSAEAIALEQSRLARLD
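Using a bead-based AlphaScreen, monomethylated H3K9 product from 2 h room-temperature reactions (G9a 20 nM, peptide 500 nM, SAM 20 uM) was detected with 0.5 ug/mL rabbit anti-H3K9me1 antibody.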
A number is an active result; n = inactive; u = inconclusive; x = not tested or not shown; ! = repeats disagree; [ ] = remark or other dose. Calls come from the whole dose curve; as a rule, active = well fitted curve in the direction sought with a large enough effect; inconclusive = small, poorly fitted or top-dose-only effect, or another doubt; inactive = no such curve, though single readings can be large; an effect the other way counts as inactive or inconclusive.

SMILES | HP1b binding inh | GLS inh | L3MBTL1 block | JMJD2A Tudor inh | BAZ2B inh | G9a block
CCOc1ccc(CNCc2c(C(=O)O)c(C)n(Cc3ccc(C)cc3)c2C)cc1 | n | n | x | n | n | n
Cc1ccc(NC(=O)Cn2ccn(-c3ccc(F)c(F)c3)c(=O)c2=O)cc1C | n | n | x | n | n | n
CCn1c(/C(C#N)=N/O)nc2ccccc21 | n | n | u | u | u | n
CC1=NN(c2nc(-c3ccc(C)cc3)cs2)C(=O)C1N=Nc1cccc(O)c1 (stereo unspecified) | u | u | u | 14.1µM | u | 39.8µM
CC(Sc1cccc[n+]1[O-])C(=O)Nc1ccc(Oc2ccccc2)cc1 (stereo unspecified) | n | n | n[11.4 µM] | n | n | 39.8µM
COc1ccc(CCC(=O)Nc2nc(-c3ccncc3)cs2)cc1 | x | x | n | x | n | 8.9µM
CC1=Nc2cccc3cccc(c23)N1 | u | n | n | u | n | 25µM
O=C(CSc1nc2cc3ccccc3cc2[nH]1)Nc1cccc(C(F)(F)F)c1 | n | n | x | n | n | n
O=[N+]([O-])c1c(Nc2cccc(O)c2)cc(Cl)c2nonc12 | n | n | n | u | u | 45µM
O=c1c(-c2ccccc2)nc2cnc(Oc3ccccc3)nc2n1Cc1cccs1 | x | x | x | x | x | n[12.7 µM]
Cc1nc(-c2cccc(NC(=O)c3cccc(S(=O)(=O)N4CCCC4)c3)c2)cs1 | n | n | n | n | n | 10µM
Cc1cc(NC(=O)c2ccc3c(c2)N(Cc2cccc(Cl)c2)C(=O)c2ccccc2S3(=O)=O)ccc1Br | n | n | x | n | n | n
O=S(=O)(NC1CCCC(NS(=O)(=O)c2c(F)cccc2F)C1)c1ccc2c(c1)OCCO2 (stereo unspecified) | x | x | x | n | x | x
Cc1cc(NC(=O)CN2C(=O)CC(c3ccco3)Sc3ccccc32)no1 (stereo unspecified) | n | n | n | u | n | 12.6µM
COc1ccc(N2CCN(C(CNS(=O)(=O)c3c(C)cc(C)cc3C)c3ccco3)CC2)cc1 (stereo unspecified) | n | n | x | 22.4µM | 31.6µM | 7.08µM
Cc1cc(O)c(C(C)C)cc1N=Cc1ccc([N+](=O)[O-])cc1 | 50.1µM | n | x | 44.7µM | x | x
CCOc1ccc(NC2c3ccccc3C(=O)N2Cc2ccco2)cc1 (stereo unspecified) | u | n | n | 45µM | 50µM | 45µM
CCNCC(=O)Nc1ccc(N2CCOCC2)cc1 | n | n | n | n | u | u
CCOc1ccc(S(=O)(=O)NCc2cccn2Cc2cccc(C)c2)cc1 | n | n | x | n | n | n
O=C1CN(C(=O)COc2ccc(Cl)cc2Cl)C(c2ccc(F)cc2)c2cc(F)ccc2N1 (stereo unspecified) | n | n | x | n | n | n
COc1ccc(NC(=S)NNC(=O)COc2ccc(Cl)cc2Cl)cc1 | n | n | n | u | n | 20µM
CCOC(=O)c1[nH]c(=O)[nH]c1CSc1ccccn1 | n | n | x | n | n | u
Cc1ccc(-c2nnn(CC(=O)N(Cc3ccccc3)C(C(=O)NC3CCCC3)c3ccncc3)n2)o1 (stereo unspecified) | n | n | n | n | n | 22µM
Cc1cc(NC(=O)CN2C(=O)NC(C)(c3ccccc3)C2=O)no1 (stereo unspecified) | n | n | x | n | n | n
O=c1[nH]c(-c2ccc(F)cc2)nc2c1sc(=S)n2-c1ccccc1 | n | u | n | u | 50.1µM | 39.8µM
SMILES | HP1b binding inh | GLS inh | L3MBTL1 block | JMJD2A Tudor inh | BAZ2B inh | G9a block
CCn1c(Sc2ccc([N+](=O)[O-])cn2)nnc1-c1ccco1 | n | n | n | 25.1µM | n | n[0.501 µM]
O=C(CSc1nnc(NC(=O)C2CC(=O)N(c3ccccc3)C2)s1)NCC1CCCO1 (stereo unspecified) | n | n | x | n | n | 39.8µM
OC[C@H](O)[C@H](O)[C@@H](O)[C@@H](O)[C@@H]1SC(c2ccccc2)=NN1c1ccccc1 | n | n | n | u | n | 11µM
Cc1ccc(-c2ccc(=O)n(CC(=O)NC(C)c3ccccc3)n2)cc1 (stereo unspecified) | n | n | x | n | n | n
COc1ccc(C2=CC(c3ccc(F)cc3)n3ncc(C(=O)Nc4ccc(C)cc4)c3N2)cc1 (stereo unspecified) | n | n | x | u | n | n
COc1ccc(CC(=O)Nc2nc(-c3ccncc3)cs2)cc1 | n | n | n | n | n | 40µM
CCc1n(CC(O)COC2CCCCC2)c2ccccc2[n+]1C (stereo unspecified) | n | n | n | n | u | x
C#CCOCCOCCOCCNc1nc(N2CCN(C(=O)[C@H](CCC(=O)O)n3cc(C(N)Cc4ccc(O)cc4)nn3)CC2)nc(N2CCN(C(=O)[C@H](CCCCN)n3cc(C(N)[C@H](C)CC)nn3)CC2)n1 (stereo partly specified) | x | x | x | x | 79.4µM | n[12.7 µM]
COc1cc(-c2nnc(SCC(=O)N3CCOCC3)o2)cc(OC)c1OC | n | n | x | n | n | 40µM
